Sampled rows, rich in hits. Any-hit rate of the full collection: about 2.3%.
ATXN2 expr inh = inhibitors of ATXN2 expression; AID 1745845; Potency, µM (top dose mostly 57 µM), usual class: inhibitors; hit rate 0.72% among 360,000; HEK-293 ATXN2-luciferase reporter, luminescence, 24 h; note: nearly all actives have a fitted effect of over 55% in size
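ATXN2-luciferase reporter cells (luciferase flanked by upstream and downstream ATXN2 gene portions) were treated 24 h at 37 °C with compounds at up to 57 uM. SteadyGlo luminescence gave expression; GF-AFC fluorescence gave viability.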
TGFb SMAD3 inh = inhibitors of TGF-b signaling; AID 588855; HepG2 CAGA-GFP TGF-b/SMAD3 reporter, GFP fluorescence, 18 h; TGF-beta stimulated, 500 pg/mL final; Potency, µM (titrated, usually from 46.1 µM), actives largely listed as inhibitors; hit rate 1.2% among 410,000; note: nearly all actives have a fitted effect of over 65% in size
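HEPG2 CAGA-GFP reporter cells (1000/well, DMEM with 1% FBS) received compounds, then recombinant TGF-beta at 500 pg/mL final for 18 hours at 37 degrees C. Per-cell GFP summed per well was normalised to unstimulated and stimulated DMSO controls before curve fitting.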
ATXN viability = reduces viability in counter-screen for ATXN expression inhibitors | S2 cells (HEK-293 line with an ATXN2-luciferase reporter) viability, CellTiter-Fluor protease fluorescence, 24 h | Potency, µM (titrated, usually from 56.7 µM), hits mostly cytotoxic | hit rate 0.49% among 400,000 | AID 651635; note: nearly all actives have a fitted effect of over 40% in size
HepG2 viability = HepG2 cytotoxicity, counter-screen for TGF-b inhibitors; HepG2 CAGA-GFP viability, ATP luminescence, 18 h; Potency, µM (series often up to 46.1 µM), actives largely listed as cytotoxic; hit rate 0.76% among 410,000
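HepG2 CAGA-GFP cells (1000/well, DMEM with 1% FBS) received compound, then TGF-beta at 500 pg/mL final, and were incubated 18 hours at 37 degrees C. Viability was read by CellTiter-Glo luminescence. Media-only wells were set as complete cell-killing and DMSO as no toxicity.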
A number is an active result; i = inactive; ? = inconclusive; nt = no result given; ! = repeats disagree. Calls come from the whole dose curve; as a rule, active = well fitted curve in the direction sought with a large enough effect; inconclusive = small, poorly fitted or top-dose-only effect, or another doubt; inactive = no such curve, though single readings can be large; an effect the other way counts as inactive or inconclusive.

SMILES	ATXN2 expr inh	TGFb SMAD3 inh	ATXN viability	HepG2 viability
CN(C)c1ccc(/C=C/c2ccnc3c(N)cccc23)cc1	nt	i	nt	i
CN(C)c1ccc(/C=C/c2cc3ccccc3c[n+]2C)cc1	nt	10µM	nt	i
CCS(=O)(=O)c1oc(-c2ccc(F)cc2)nc1S(=O)(=O)c1ccc(Br)cc1	nt	2.8µM	nt	3.5µM
C/C(=N/NC(=O)c1cccs1)c1ccc(NC(=O)COc2ccc(Cl)cc2Cl)cc1	13µM	i	11µM	i
COCCCn1c(O)c(/C=C2\N=C(C#N)C(=Nc3ccc(C)cc3)O2)sc1=S	?	?	35µM	i
COc1ccccc1N(C)C	nt	i	nt	i
CC1CN(S(=O)(=O)c2cc(C(=O)NCc3ccncc3)ccc2Cl)CC(C)O1 (centres undefined)	i	i	i	i
COc1cc2c(NC3CCN(C)CC3)nc(N3CCCN(C)CC3)nc2cc1OCC1CCNCC1	nt	i	nt	i
COC(=O)C1=C[C@@H](C(=O)OC)[C@@H]2C3=C(C(=O)[C@@]2(C)NC(=O)c2ccccc2)[C@H](C)[C@@H]2C(=O)N(c4ccccc4)C(=O)[C@@H]2[C@@H]3C1	nt	?	nt	i
Cc1cc(=O)c(C(=O)NCCc2ccccn2)c2n1-c1ccccc1SC(c1cccs1)C2 (centres undefined)	nt	nt	i	nt
CN(C)S(=O)(=O)c1cccc(NC(=O)COC(=O)CCSc2ccc(Cl)cc2)c1	i	i	i	i
COc1ccc(OC)c2c(/C=C/c3c(C)[nH]c4ccccc34)ccnc12	nt	?	nt	i
COc1ccc(N2CCN(C(c3ccccc3)c3nnnn3C(C)C)CC2)cc1 (centres undefined)	nt	i	nt	i
CCn1c(C(=O)OC)cc2c1ccn2-c1ccc(F)cc1	i	i	i	13µM
CC1CC(C)CN(c2ccc([N+](=O)[O-])nc2)C1 (centres undefined)	i	i	12µM	i
C/C(=N\NC(=O)C1CC1(c1ccccc1)c1ccccc1)c1cccc([N+](=O)[O-])c1 (centres undefined)	i	i	i	i
CC[n+]1c(C=C2C=C(C)OC(C)=C2)sc2ccccc21	10.6µM	i	?	i
COc1ccc2c(c1)CC[C@H]1[C@@H]2CC[C@]2(C)[C@@H](NCCCCCCN3C(=O)C=CC3=O)CC[C@H]12	i	nt	nt	nt
Cc1ccc2nc(SCC(=O)N3CCOc4ccc(CN5C[C@@H](C)O[C@@H](C)C5)cc4C3)[nH]c2c1	nt	nt	i	nt
C=CC[C@H](CC(=O)N(CCO)Cc1ccccc1)C(=O)NC[C@@H](OC(=O)[C@@H](CC=C)Cc1ccc(F)cc1)c1ccccc1	?	?	nt	i
CN(C)c1ccc(/C=C/c2ccc3ccccc3[n+]2C)cc1	?	2.2µM	10µM	7.1µM!
Cc1cc(N2CCN(S(=O)(=O)c3ccc(Cl)cc3)CC2)c2ccccc2n1	?	14µM	?	10µM
COc1cc(=O)n2c(c1C(=O)NC(C)c1ccco1)CCN(Cc1cc(C)ccc1C)CC2 (centres undefined)	nt	nt	i	nt
Cc1cccc(N(C)C(=S)Oc2ccc3c(c2)C2CCC3C2)c1 (centres undefined)	i	nt	i	nt
Cc1nnc(N2CCC(C(=O)NCc3cccc(Cl)c3)CC2)c2nn(-c3ccccc3)c(C)c12	?	11µM	?	i
SMILES	ATXN2 expr inh	TGFb SMAD3 inh	ATXN viability	HepG2 viability
O=C(C1CCCCC1)N1CC(=O)N2CCCc3ccccc3C2C1 (centres undefined)	i	nt	i	nt
Clc1ccccc1/C=N/NC1=Nc2cccc3cccc1c23	i	i	13µM	i
COc1ccc(CCNC(=O)c2nc(-c3ccc(Cl)cc3)n3c2CCCCC3)c(OC)c1	?	8.9µM	?	i
CC1=C(C(=O)OCC2CCCCC2)C(c2ccc(Cl)cc2)CC(=O)N1 (centres undefined)	i	?	i	13µM
C/C(=N/Nc1ccnc2cc(Cl)ccc12)c1ccc(O)cc1	i	?	?	i
O=C1NC(=O)C2(CCc3ccccc32)N1 (centres undefined)	i	i	i	i
CCCCCCCCCC[n+]1ccc(/C=C/c2ccc(N(C)C)cc2)c2ccccc21	nt	?	nt	i
COc1ccc(CCNC(=S)N2CCC(C(=O)c3ccc(F)cc3)CC2)cc1OC	nt	11µM	i	i
CCn1c2ccc(C)cc2c2nnc(NN)nc21	i	14µM	i	i
COc1ccc(NC(C)C(=O)N/N=C/c2ccc([N+](=O)[O-])s2)cc1 (centres undefined)	?	13µM	?	18µM
Cc1cccc(C(=O)NCC2Cc3cc(F)cc(-c4cnccn4)c3O2)n1 (centres undefined)	nt	nt	i	nt
O=S1(=O)N[C@@H](Cc2ccccc2)COc2cccc(N3CCN(Cc4ccccc4F)CC3)c21	?	nt	28.2µM	nt
CCN(CC)c1ccc(/C=N/NC(=O)CCC(=O)NCc2ccccc2)c(O)c1	3.5µM	i	i	i
O=C1c2ccccc2C(=Cc2cccnc2)c2ccccc21	nt	i	?	i
Cc1ccc(S(=O)(=O)N2CCCN(Cc3nc4ccccc4c(=O)[nH]3)CC2)cc1	i	i	i	i
Cc1ccc(NCN2C(=O)C(=O)c3ccccc32)nc1	i	6.3µM	i	i
Cc1ccc2ccc(Cl)cc2n1	i	nt	i	nt
N[C@@H](CC(=O)N1CCn2c(nnc2C(F)(F)F)C1)Cc1cc(F)c(F)cc1F	i	nt	nt	nt
COc1ccc(CCC(=O)NO)cc1	nt	i	nt	i
O=C1NC(=O)C(=Cc2ccc3nccnc3c2)S1	i	nt	nt	nt
c1ccc(-c2nc(N3CCOCC3)c3ccccc3n2)nc1	i	i	?	i
Cc1nc(NC(N)=S)sc1C(=O)Nc1ccccc1	i	i	i	11.2µM
C[C@H]1O[C@@H](O[C@H]2[C@@H](O)C[C@H](O[C@H]3[C@@H](O)C[C@H](O[C@H]4CC[C@@]5(C)[C@H](CC[C@@H]6[C@@H]5C[C@@H](O)[C@]5(C)[C@@H](C7=CC(=O)OC7)CC[C@]65O)C4)O[C@@H]3C)O[C@@H]2C)C[C@H](O)[C@@H]1O	0.32µM	?	?	i
Oc1cccc(-c2nc(-c3cccs3)c(-c3cccs3)[nH]2)c1	nt	14µM	nt	i
CC1=C(C(=O)Nc2cc3cn[nH]c3cc2F)C(c2ccc(C(F)(F)F)cc2)CC(=O)N1 (centres undefined)	i	nt	nt	nt
SMILES	ATXN2 expr inh	TGFb SMAD3 inh	ATXN viability	HepG2 viability
CCOC(=O)C1CCN(C(=O)COC(=O)c2ccc([N+](=O)[O-])o2)CC1	i	17.8µM	i	12.6µM
COc1ccc(C(=O)Nc2nnc(-c3ccco3)s2)cc1	7.9µM	i	?	i
COc1ccc2nc(C)cc(NCc3cccc(C(F)(F)F)c3)c2c1	?	?	i	22.4µM
C=CCC[C@@H](Cc1ccc(F)cc1)C(=O)OC[C@H](Cc1c[nH]c2ccccc12)NC(=O)[C@H](CC=C)CC(=O)N(CCO)Cc1ccccc1	i	?	22.4µM	i
O=C1NC(c2ccccc2Cl)=N/C1=C/c1ccco1	i	?	i	17.8µM
O=S1(=O)CCOC[C@H](CC2CCCCC2)N1Cc1ccccc1	i	?	i	i
Cc1ccc(C)c(C(=O)Cn2ncc(Cl)c(Cl)c2=O)c1	?	?	18µM	i
CN(C)c1ccc2nc3ccc(=[N+](C)C)cc-3sc2c1	7.9µM!	10µM	25µM!	7.9µM!
CCOC(=O)c1[nH]c(C)c(C(=O)OCC(=O)NCc2ccc(OC)c(OC)c2)c1C	nt	i	i	i
COc1ccc(C)cc1Nc1c2c(nc3ccccc13)CCC2	?	7.9µM	6.3µM!	i
Cc1ccc(C(=O)C(C(=O)/C=C/c2ccccc2)=C2SCCCS2)cc1	12.6µM	i	nt	i
CC(C)c1ccc(Nc2c(-c3ccccn3)nc3ccccn23)cc1	?	?	?	10µM
Cc1oc2ccc(O)c(CN3CCCCCC3)c2c1C(=O)Nc1cccc(C(F)(F)F)c1	nt	?	nt	13µM
CC(=O)N1CCN(c2ccc(NC(=O)c3ccc4c(c3)OCCO4)cc2Cl)CC1	i	i	i	i
COc1ccc(OC)c(CCNC(=O)CS(=O)(=O)Cc2nc(-c3cccc(Cl)c3)oc2C)c1	?	15.8µM	?	i
